Data reported in PubChem BioAssay (NCI).
About 79,000 compounds went through this panel and 15% of them were active in at least one assay; those are over-represented in the sample as a whole. Active and inactive are the calls of the source. Rule as the data show it: active = growth inhibition above about 70%; inactive = the rest.

Tests used:
[1] = NCI Yeast Anticancer Drug Screen. Data for the wt2 strain (AID 169);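 also: 0% = growth of vehicle-treated yeast cultures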; conditions: S. cerevisiae wt2 strain growth inhibition, stronger effect = higher value
In short: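 Genetically defined yeast strains from a DNA-repair/cell-cycle panel were used. Compound-exposed yeast growth was measured, and the inhibition was calculated relative to vehicle treatment.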

[2] = NCI Yeast Anticancer Drug Screen. Data for the mlh1 strain (AID 171);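 also: 0% = growth of vehicle-treated control cultures of the same strain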; conditions: S. cerevisiae mlh1 strain growth inhibition, stronger effect = higher value
In short: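 Here the genetically defined yeast mutant is grown with each compound, and the extent to which its growth falls below that of vehicle-exposed cells is reported.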

[3] = NCI Yeast Anticancer Drug Screen. Data for the sgs1 strain (AID 173);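 also: 0% = growth of vehicle-only control cultures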; conditions: S. cerevisiae sgs1 mutant, stronger effect = higher value
In short: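 Relative growth inhibition, referenced to vehicle, was determined in a yeast strain with a defined alteration affecting DNA damage repair or cell cycle control after compound exposure.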

[4] = NCI Yeast Anticancer Drug Screen. Data for the mlh1 rad18 strain (AID 175); conditions: S. cerevisiae mlh1 rad18 strain growth inhibition, stronger effect = higher value
In short: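 In this whole-cell yeast screen, a strain with altered DNA damage repair is challenged with compound, and its growth is measured against matched vehicle-treated controls.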

[5] = NCI Yeast Anticancer Drug Screen. Data for the rad18 strain (AID 177); conditions: S. cerevisiae rad18 mutant growth inhibition, stronger effect = higher value
In short: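 Screen uses a yeast strain with a defined lesion in DNA damage repair; compound effect is read as loss of growth compared to untreated vehicle cultures.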

[6] = NCI Yeast Anticancer Drug Screen. Data for the rad52 strain (AID 147);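 also: 0% = growth of vehicle-treated control cultures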; conditions: S. cerevisiae rad52 mutant growth inhibition, stronger effect = higher value
In short: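 Measured: yeast growth inhibition. System: strain with a defined DNA damage repair alteration. Reference: vehicle-treated control cultures.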

[7] = NCI Yeast Anticancer Drug Screen. Data for the wt1 strain (AID 149);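 also: 0% = growth of vehicle-treated wt1 cultures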; conditions: S. cerevisiae wt1 strain (SPY 50644) growth inhibition, stronger effect = higher value
In short: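 Measured: growth of wt1 yeast under compound versus vehicle treatment, reported as inhibition.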

[8] = NCI Yeast Anticancer Drug Screen. Data for the rad50EPP+ strain (AID 151);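 also: 0% = growth of vehicle-treated control cultures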; conditions: S. cerevisiae rad50 mutant strain, stronger effect = higher value
In short: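 One strain with a rad50 alteration (rad50EPP+) was compound-treated, its growth then compared to that of vehicle controls.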

[9] = NCI Yeast Anticancer Drug Screen. Data for the mgt1 strain (AID 153); conditions: S. cerevisiae mgt1 mutant growth inhibition, stronger effect = higher value
In short: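 After exposure of the mgt1 yeast mutant to compound, growth was measured and reported as inhibition compared with vehicle controls.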

[10] = NCI Yeast Anticancer Drug Screen. Data for the rad50 strain (AID 155);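 also: 0% = growth of vehicle-only cultures of the same strain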; conditions: S. cerevisiae rad50 strain growth inhibition, stronger effect = higher value
In short: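 Growth of the mutant yeast was measured after compound exposure and referenced to vehicle-treated cultures.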

[11] = NCI Yeast Anticancer Drug Screen. Data for the mec2-1 strain (AID 157); conditions: S. cerevisiae mec2-1 strain, stronger effect = higher value
In short: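 Test agents were screened against the mec2-1 yeast strain, with defined DNA repair or cell cycle alteration. Growth was scored as inhibition against vehicle-only controls.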

[12] = NCI Yeast Anticancer Drug Screen. Data for the rad14 strain (AID 159);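 also: 0% = growth of vehicle-treated control cultures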; conditions: S. cerevisiae rad14 strain growth inhibition, stronger effect = higher value
In short: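 Here, inhibition of yeast growth was measured after compound exposure, using a strain with a genetic defect in DNA damage repair and vehicle-treated cultures as the reference.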

[13] = NCI Yeast Anticancer Drug Screen. Data for the sgs1 mgt1 strain (AID 161);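 also: 0% = growth of cultures given vehicle only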; conditions: S. cerevisiae sgs1 mgt1 strain, stronger effect = higher value
In short: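 Mutant yeast exposed to compound; growth scored against vehicle-only wells.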

[14] = NCI Yeast Anticancer Drug Screen. Data for the CLN2oe strain (AID 163);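 also: 0% = growth of vehicle-only control cultures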; conditions: S. cerevisiae CLN2oe strain, stronger effect = higher value
In short: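 Here, growth inhibition in a cell-cycle-altered yeast strain after compound exposure was quantified against vehicle control growth.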

[15] = NCI Yeast Anticancer Drug Screen. Data for the cln2 rad14 strain (AID 165);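 also: 0% = growth equal to vehicle treated cultures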; conditions: S. cerevisiae cln2 rad14 strain, stronger effect = higher value
In short: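 Growth of compound-exposed yeast (cln2 rad14 genotype) measured and expressed as inhibition relative to vehicle.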

[16] = NCI Yeast Anticancer Drug Screen. Data for the bub3 strain (AID 167); conditions: S. cerevisiae bub3 mutant strain, stronger effect = higher value
In short: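 Whole-cell yeast assay. The mutant strain was incubated with compounds, and growth inhibition was determined by comparison with vehicle-treated cells.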

[17] = at 5.0 µM (retest, dose inferred, filed as 0.5)
[18] = at 50.0 µM (retest, dose inferred, filed as 5.0)

Measured: growth inhibition

CC(=O)/C(=C\c1ccc(Cl)c(Cl)c1)C(=O)C(C)CN(C)C (stereo unspecified)
active: [1]; at 33.0 µM 88% | [1]; at 100.0 µM 98% | [2]; at 100.0 µM 93% | [3]; at 33.0 µM 76% | [3]; at 100.0 µM 97% | [4]; [18] 97% | [4]; at 50.0 µM 90.3% | [5]; at 33.0 µM 82% | [5]; at 100.0 µM 93%
inactive: [1]; at 1.2 µM -12% | [1]; at 3.7 µM -6% | [1]; at 11.0 µM -1% | [2]; at 1.2 µM 6% | [2]; at 3.7 µM -2% | [2]; at 11.0 µM 10% | [2]; at 33.0 µM 46% | [3]; at 1.2 µM 40% | [3]; at 3.7 µM 48% | [3]; at 11.0 µM 64% | [4]; [17] 16% | [5]; at 1.2 µM 26% | [5]; at 3.7 µM 30% | [5]; at 11.0 µM 55%

CC1(C)CC(=O)C(C=NC(=S)C(N)=S)=C(O)C1
inactive: [6]; at 1.2 µM -47% | [6]; at 3.7 µM -57% | [6]; at 11.0 µM -63% | [6]; at 33.0 µM -49% | [6]; at 100.0 µM 69% | [7]; at 1.2 µM -30% | [7]; at 3.7 µM -39% | [7]; at 11.0 µM -37% | [7]; at 33.0 µM -16% | [7]; at 100.0 µM 21% | [8]; at 1.2 µM -43% | [8]; at 3.7 µM -49% | [8]; at 11.0 µM -46% | [8]; at 33.0 µM -51% | [8]; at 100.0 µM -25% | [9]; at 1.2 µM -13% | [9]; at 3.7 µM 0% | [9]; at 11.0 µM 3% | [9]; at 33.0 µM 21% | [10]; at 1.2 µM -15% | [10]; at 3.7 µM -14% | [10]; [17] -26% | [10]; at 11.0 µM -13% | [10]; at 33.0 µM 6% | [10]; [18] 14% | [10]; at 50.0 µM 15.5% | [10]; at 100.0 µM 69% | [11]; at 1.2 µM -40% | [11]; at 3.7 µM -34% | [11]; [17] -6% | [11]; at 11.0 µM -41% | [11]; at 33.0 µM -19% | [11]; [18] 22% | [12]; at 1.2 µM -18% | [12]; at 3.7 µM -7% | [12]; at 11.0 µM -16% | [12]; at 33.0 µM -18% | [12]; at 100.0 µM 19% | [13]; [17] -2% | [13]; [18] 8% | [13]; at 50.0 µM 35.5% | [14]; at 1.2 µM -35% | [14]; at 3.7 µM -25% | [14]; at 11.0 µM -30% | [14]; at 33.0 µM -10% | [15]; [17] 23% | [15]; [18] 32% | [15]; at 50.0 µM 10.3% | [16]; at 1.2 µM -30% | [16]; at 3.7 µM -20% | [16]; [17] 18% | [16]; at 11.0 µM -24% | [16]; at 33.0 µM -31% | [16]; [18] 38% | [16]; at 50.0 µM 6.15% | [1]; at 1.2 µM -47% | [1]; at 3.7 µM -52% | [1]; at 11.0 µM -59% | [1]; at 33.0 µM -41% | [1]; at 100.0 µM 20% | [2]; at 1.2 µM -31% | [2]; at 3.7 µM -26% | [2]; at 11.0 µM -9% | [2]; at 33.0 µM 6% | [3]; at 1.2 µM -28% | [3]; at 3.7 µM -31% | [3]; at 11.0 µM -29% | [3]; at 33.0 µM -15% | [3]; at 100.0 µM 65% | [4]; [17] -7% | [4]; at 50.0 µM 45.2% | [5]; at 1.2 µM -8% | [5]; at 3.7 µM -4% | [5]; at 11.0 µM -15% | [5]; at 33.0 µM -1%
active: [9]; at 100.0 µM 84% | [11]; at 50.0 µM 74.1% | [11]; at 100.0 µM 91% | [14]; at 100.0 µM 96% | [16]; at 100.0 µM 91% | [2]; at 100.0 µM 91% | [4]; [18] 75% | [5]; at 100.0 µM 70%
